Results taken from PubChem BioAssay (NCI).
This is part of a sample that, as a whole, favours compounds with a hit. Of some 83,000 tested, about 20% had one in any assay.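 Activity criterion: percent growth below 10, measured after cells in 96-well plates were exposed to a single compound concentration for 48 hours.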 Unmarked numbers belong to inactive results. The source made the active and inactive calls.

Tested on: EKVX NSCLC
Experiment: NCI-60 one-dose screen, 48 h (100 = growth as untreated, 0 = no growth, -100 = all killed)
Conditions: 10 µM

SMILES | growth
CN1CCN(c2ccc(Nc3nc(NCCCNC(=O)c4ccc(F)cc4)c4sccc4n3)cc2)CC1 | 87.8%
O=C(CS(=O)(=O)c1oc(-c2ccc(Cl)cc2)nc1S(=O)(=O)c1ccc(Cl)cc1)N1CCOCC1 | 83.5%
COc1ccc(C(=O)NC(=S)N2CCN(c3ncnc4c3cnn4-c3ccccc3)CC2)cc1 | 81.4%
COc1cccc(COc2ccc(/C=C3\Oc4cc(O)ccc4C3=O)cc2)c1 | 70.9%
O=C(O)CCCCCCCCCCN1C(=O)/C(=C/c2cnc(-c3ccc(Cl)cc3)s2)SC1=S | -12.5% (active)
COc1cccc(C(N)=Nc2ccc(OCCCCCCn3cncn3)cc2)c1 | 42%
CN(C)c1cccc2c(S(=O)(=O)Nc3cccc(-c4csc(NC(=O)CCCCCN5CCN(c6cc7c(cc6F)C(=O)N(C6CCC(=O)NC6=O)C7=O)CC5)n4)c3)cccc12 (centres undefined) | 80.8%
Cc1ccc(C(C)C)cc1NC(=O)c1ccccc1O | 49.7%
NC(=Nc1ccc(OCCCCCCCCn2ccnn2)cc1)c1ccccc1 | 42.7%
O=c1[nH][nH]c(Nc2ccccc2)c1N=Nc1ccc(F)cc1 | 72.1%
COc1ccc2[nH]c(O)c(N=NC(=O)c3cc(-c4ccc(C)cc4)nc4ccccc34)c2c1 | 97.6%
CN1C(=O)/C(=C/c2nccs2)SC1=S | 80.7%
CNC(=O)c1cc(-c2ccc(NC(=O)Nc3ccc(C)cc3)cc2)nc2cccnc12 | 99.4%
CC(=O)NNc1ccc2nnc(-c3ccc(Br)cc3)n2n1 | 81.7%
